The full data set covers some 7,900 targets. This sample favours those with a hit. About 0.6% of all pairs of compound and target were hits. Unmarked numbers belong to inactive results.
Assays:
Experiment in all cases: log2 fold change, soluble protein after heating vs DMSO (PISA); higher = thermal stabilisation; K562 cells, 10 uM, 30 min; active = over 0.2 and 3.5 SD of the protein, either way, in both replicates (recomputed)
[1] = compound: CC1=C(C=C(C=C1)NC(=O)C2=CC(=CC=C2)C(C)(C)C#N)NC3=CC4=C(C=C3)N=CN(C4=O)C
Summary of the method: (§1)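 K562 cells at 2×10^6 cells/mL were treated for 30 min with 10 μM compound, and aliquots were heated for 3 min over 48°C-58°C before pooling. Extraction used PBS with 0.5% NP-40 at 4°C, and soluble protein was the supernatant after 21,000xg for 90 min, measured by TMTpro 16plex LC-MS/MS with channel sums equalised. Thermal stability values, relative to control samples and from duplicates, are log2 fold changes.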

[2] = compound: CC1=C(C=C(C=C1)NC(=O)C2=CC(=CC=C2)N(C)C)NC(=O)C3=CC=C(C=C3)O
Summary of the method: as §1

[3] = compound: CC1=CC=C(C=C1)SC2=C3C=C(SC3=CN=C2)C(=O)N
Summary of the method: as §1

[4] = compound: CC1=NC(=CC=C1)C2=C(N=C(N2)C(C)(C)C)C3=CC4=NC=CN=C4C=C3
Summary of the method: as §1

[5] = compound: CCCCN(Cc1ccc(C(=O)NO)cc1)C(=O)Nc1ccccc1 [Nexturastat A]
Summary of the method: as §1

[6] = compound: CCCS(=O)(=O)Nc1ccc(F)c(C(=O)c2c[nH]c3ncc(-c4ccc(Cl)cc4)cc23)c1F [vemurafenib]
Summary of the method: as §1

[7] = compound: CCCS(=O)(=O)Nc1ccc(F)c(C(=O)c2c[nH]c3ncc(Cl)cc23)c1F
Summary of the method: as §1

[8] = compound: CCCc1cc(C)[nH]c(=O)c1CNC(=O)c1cc(-c2ccnc(N3CCN(C)CC3)c2)cc2c1cnn2C(C)C
Summary of the method: as §1

[9] = compound: CCN(CC)Cc1ccc2cc(COC(=O)Nc3ccc(C(=O)NO)cc3)ccc2c1 [givinostat]
Summary of the method: as §1

[10] = compound: CCN(CCCOc1ccc2c(Nc3cc(CC(=O)Nc4cccc(F)c4)[nH]n3)ncnc2c1)CCOP(=O)(O)O [barasertib]
Summary of the method: as §1

[11] = compound: CC[C@@H]1C(=O)N(C)c2cnc(Nc3ccc(C(=O)NC4CCN(C)CC4)cc3OC)nc2N1C1CCCC1
Summary of the method: as §1

[12] = compound: CC[C@@H]1C(=O)N(C)c2cnc(Nc3ccc(C(=O)N[C@H]4CC[C@H](N5CCN(CC6CC6)CC5)CC4)cc3OC)nc2N1C(C)C [volasertib]
Summary of the method: as §1

[13] = compound: CC[C@H](C)N1C=C(C2=C(C=C(C=C21)C3=CN=C(C=C3)N4CCNCC4)C(=O)NCC5=C(C=C(NC5=O)C)C)C
Summary of the method: as §1

[14] = compound: CC[C@H](C)[C@@H](C(=O)N[C@@H]([C@@H](C)O)C(=O)N[C@@H](CC(C)C)C(=O)[C@]1(CO1)C)NC(=O)[C@H]([C@@H](C)CC)N(C)C(=O)C [epoxomicin]
Summary of the method: as §1

[15] = compound: CCn1c(C(=O)N(C2CC2)C2CC2)cc2c3c(ncn3C)c(Nc3cc(C)n(C)n3)nc21
Summary of the method: as §1

[16] = compound: CCn1cc(-c2ccnc3[nH]c(-c4cccc(CN(C)C)c4)cc23)c(-c2ccc(NC(=O)N(C)C)cc2)n1
Summary of the method: as §1

[17] = compound: CN(C)CC(=O)Nc1ccc2[nH]c(=O)c3ccccc3c2c1
Summary of the method: as §1

[18] = compound: CN(CCOC1=CC=C(C=C1)C[C@H]2C(=O)NC(=O)S2)C3=CC=CC=N3 (racemic) [rosiglitazone]
Summary of the method: as §1

[19] = compound: CN1C2=C(C3=C1C(=O)N(N=C3)CC4=CC(=CC=C4)N)SC(=C2)S(=O)C
Summary of the method: as §1

[20] = compound: CN1CCC(CNc2ccc3ncc(-c4cccc(OC(F)(F)F)c4)n3n2)CC1
Summary of the method: as §1

Chain of UniProt P11586 (P11586 whole entry, looked up): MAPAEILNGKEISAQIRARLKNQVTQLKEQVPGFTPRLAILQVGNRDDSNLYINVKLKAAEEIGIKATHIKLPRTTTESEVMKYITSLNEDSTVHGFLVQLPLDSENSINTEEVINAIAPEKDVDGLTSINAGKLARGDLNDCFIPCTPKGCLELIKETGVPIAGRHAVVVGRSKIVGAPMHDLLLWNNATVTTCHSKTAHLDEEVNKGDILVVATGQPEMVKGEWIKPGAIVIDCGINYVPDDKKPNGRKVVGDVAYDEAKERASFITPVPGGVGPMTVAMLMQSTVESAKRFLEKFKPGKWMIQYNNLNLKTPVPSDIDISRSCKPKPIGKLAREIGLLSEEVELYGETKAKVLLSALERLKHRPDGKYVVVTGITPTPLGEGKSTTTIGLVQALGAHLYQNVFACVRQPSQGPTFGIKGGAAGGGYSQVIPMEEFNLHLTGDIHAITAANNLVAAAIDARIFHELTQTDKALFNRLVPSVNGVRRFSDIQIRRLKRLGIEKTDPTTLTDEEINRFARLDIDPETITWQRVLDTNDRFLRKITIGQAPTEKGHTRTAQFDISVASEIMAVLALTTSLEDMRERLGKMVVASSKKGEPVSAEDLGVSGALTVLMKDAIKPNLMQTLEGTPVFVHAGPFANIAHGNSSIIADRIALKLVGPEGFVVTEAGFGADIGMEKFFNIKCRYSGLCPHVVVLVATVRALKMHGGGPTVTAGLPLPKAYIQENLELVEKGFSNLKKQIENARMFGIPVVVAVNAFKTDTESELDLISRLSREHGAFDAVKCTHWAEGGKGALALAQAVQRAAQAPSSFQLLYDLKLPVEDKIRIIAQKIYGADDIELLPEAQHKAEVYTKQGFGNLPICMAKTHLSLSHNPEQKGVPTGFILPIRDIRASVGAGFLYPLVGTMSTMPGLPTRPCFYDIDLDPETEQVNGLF
Chain of UniProt Q9H8H0 (Q9H8H0 whole entry, looked up): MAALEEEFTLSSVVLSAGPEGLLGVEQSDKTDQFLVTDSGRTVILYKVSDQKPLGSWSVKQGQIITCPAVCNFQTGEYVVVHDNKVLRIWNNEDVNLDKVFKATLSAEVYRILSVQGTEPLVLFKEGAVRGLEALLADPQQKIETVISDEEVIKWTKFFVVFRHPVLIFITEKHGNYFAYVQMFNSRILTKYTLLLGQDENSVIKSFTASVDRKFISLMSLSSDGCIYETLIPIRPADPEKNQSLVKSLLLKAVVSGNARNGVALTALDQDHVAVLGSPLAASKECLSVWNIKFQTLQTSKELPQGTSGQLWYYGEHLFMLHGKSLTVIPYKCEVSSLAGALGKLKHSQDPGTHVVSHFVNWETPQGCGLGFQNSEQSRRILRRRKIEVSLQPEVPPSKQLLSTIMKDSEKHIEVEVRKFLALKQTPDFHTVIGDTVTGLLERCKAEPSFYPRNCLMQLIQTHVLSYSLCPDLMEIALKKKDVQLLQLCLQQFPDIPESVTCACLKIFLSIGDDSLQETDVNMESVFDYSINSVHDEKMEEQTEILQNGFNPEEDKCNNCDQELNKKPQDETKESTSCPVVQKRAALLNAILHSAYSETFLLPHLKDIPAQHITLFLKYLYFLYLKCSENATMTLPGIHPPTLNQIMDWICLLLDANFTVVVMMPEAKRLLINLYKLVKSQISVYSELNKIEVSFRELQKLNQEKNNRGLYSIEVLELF
Chain of UniProt Q969V5 (Q969V5 whole entry, looked up): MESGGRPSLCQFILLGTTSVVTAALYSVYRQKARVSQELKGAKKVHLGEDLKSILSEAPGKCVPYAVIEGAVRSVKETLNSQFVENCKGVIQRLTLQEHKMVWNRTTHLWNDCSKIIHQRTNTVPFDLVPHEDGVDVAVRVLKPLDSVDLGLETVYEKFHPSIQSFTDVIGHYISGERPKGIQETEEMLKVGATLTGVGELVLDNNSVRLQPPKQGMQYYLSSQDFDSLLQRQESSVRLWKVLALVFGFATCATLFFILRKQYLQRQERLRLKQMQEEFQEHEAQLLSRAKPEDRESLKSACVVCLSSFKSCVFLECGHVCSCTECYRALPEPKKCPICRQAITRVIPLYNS
Chain of UniProt P35580 (P35580 whole entry, looked up): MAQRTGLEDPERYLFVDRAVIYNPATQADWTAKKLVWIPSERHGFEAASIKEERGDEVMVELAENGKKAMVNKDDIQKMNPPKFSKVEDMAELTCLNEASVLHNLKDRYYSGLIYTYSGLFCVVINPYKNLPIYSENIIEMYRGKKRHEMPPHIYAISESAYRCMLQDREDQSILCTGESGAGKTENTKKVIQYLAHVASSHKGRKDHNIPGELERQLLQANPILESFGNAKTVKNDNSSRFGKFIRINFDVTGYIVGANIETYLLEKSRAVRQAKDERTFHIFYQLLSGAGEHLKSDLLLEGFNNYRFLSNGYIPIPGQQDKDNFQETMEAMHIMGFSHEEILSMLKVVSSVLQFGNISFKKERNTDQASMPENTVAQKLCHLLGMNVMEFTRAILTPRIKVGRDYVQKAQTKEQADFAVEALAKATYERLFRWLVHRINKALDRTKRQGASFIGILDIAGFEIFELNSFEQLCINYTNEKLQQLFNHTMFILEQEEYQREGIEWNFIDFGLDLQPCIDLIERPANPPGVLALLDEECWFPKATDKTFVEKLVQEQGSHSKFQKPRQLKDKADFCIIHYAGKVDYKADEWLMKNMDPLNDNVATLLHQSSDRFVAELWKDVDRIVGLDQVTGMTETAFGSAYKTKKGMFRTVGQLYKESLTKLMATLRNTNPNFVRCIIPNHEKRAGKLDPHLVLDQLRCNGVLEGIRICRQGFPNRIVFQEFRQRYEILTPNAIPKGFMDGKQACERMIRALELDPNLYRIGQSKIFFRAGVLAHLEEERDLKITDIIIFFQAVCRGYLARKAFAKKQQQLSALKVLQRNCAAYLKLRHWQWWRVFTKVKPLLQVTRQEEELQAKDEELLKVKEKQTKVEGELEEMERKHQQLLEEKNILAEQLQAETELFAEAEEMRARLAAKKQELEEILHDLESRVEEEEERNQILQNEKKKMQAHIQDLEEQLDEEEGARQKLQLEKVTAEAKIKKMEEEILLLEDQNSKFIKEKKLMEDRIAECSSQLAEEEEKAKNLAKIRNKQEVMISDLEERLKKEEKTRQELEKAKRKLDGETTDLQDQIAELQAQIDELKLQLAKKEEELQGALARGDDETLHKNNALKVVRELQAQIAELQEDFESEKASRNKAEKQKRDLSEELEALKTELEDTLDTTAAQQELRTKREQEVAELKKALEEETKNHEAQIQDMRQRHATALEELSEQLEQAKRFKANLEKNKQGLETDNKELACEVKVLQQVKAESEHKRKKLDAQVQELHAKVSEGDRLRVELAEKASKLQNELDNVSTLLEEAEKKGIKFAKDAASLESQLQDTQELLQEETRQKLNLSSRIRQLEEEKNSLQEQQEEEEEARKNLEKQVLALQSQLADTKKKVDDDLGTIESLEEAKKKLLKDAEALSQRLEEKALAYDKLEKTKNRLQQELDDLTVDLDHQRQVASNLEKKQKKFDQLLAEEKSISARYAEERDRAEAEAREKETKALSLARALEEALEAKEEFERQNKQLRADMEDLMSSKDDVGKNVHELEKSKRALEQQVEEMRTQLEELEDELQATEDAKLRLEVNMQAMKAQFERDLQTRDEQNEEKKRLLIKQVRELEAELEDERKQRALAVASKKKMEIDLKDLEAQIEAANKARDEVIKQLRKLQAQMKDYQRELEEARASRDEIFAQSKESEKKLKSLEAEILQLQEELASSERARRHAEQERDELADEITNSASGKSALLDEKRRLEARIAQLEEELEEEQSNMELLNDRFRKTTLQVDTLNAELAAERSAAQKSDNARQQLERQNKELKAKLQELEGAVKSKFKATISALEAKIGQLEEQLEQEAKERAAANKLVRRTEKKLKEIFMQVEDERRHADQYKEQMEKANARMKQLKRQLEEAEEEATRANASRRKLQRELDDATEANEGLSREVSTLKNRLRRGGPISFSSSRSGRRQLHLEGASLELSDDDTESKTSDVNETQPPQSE
Chain of UniProt P15559 (P15559 whole entry, looked up): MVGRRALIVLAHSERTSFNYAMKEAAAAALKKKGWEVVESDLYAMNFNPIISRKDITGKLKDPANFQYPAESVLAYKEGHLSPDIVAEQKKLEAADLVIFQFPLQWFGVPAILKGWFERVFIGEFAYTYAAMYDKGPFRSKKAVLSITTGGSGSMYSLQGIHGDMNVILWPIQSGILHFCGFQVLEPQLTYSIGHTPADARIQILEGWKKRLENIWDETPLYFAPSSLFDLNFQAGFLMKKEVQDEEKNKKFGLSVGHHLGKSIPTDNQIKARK
Chain of UniProt Q96MF7 (Q96MF7 whole entry, looked up): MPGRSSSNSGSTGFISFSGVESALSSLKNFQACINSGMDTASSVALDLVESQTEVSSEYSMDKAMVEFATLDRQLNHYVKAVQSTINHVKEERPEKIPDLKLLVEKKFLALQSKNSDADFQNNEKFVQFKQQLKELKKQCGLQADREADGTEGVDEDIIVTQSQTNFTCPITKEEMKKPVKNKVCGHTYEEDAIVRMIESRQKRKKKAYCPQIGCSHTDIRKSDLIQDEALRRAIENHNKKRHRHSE
Chain of UniProt Q96DE0 (Q96DE0 whole entry, looked up): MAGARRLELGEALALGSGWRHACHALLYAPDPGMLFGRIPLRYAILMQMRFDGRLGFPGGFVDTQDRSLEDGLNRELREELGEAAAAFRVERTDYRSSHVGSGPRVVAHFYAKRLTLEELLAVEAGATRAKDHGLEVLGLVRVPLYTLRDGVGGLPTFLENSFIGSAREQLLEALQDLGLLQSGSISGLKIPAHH
Chain of UniProt Q8N7B6 (Q8N7B6 whole entry, looked up): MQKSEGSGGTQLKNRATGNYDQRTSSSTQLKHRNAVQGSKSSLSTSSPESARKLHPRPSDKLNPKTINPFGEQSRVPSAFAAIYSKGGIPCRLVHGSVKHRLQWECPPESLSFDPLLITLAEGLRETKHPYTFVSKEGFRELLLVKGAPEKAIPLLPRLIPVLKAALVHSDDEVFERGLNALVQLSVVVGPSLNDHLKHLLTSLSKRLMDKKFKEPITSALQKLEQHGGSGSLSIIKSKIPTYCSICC

Target | log2 fold change [1] | log2 fold change [2] | log2 fold change [3] | log2 fold change [4] | log2 fold change [5] | log2 fold change [6] | log2 fold change [7] | log2 fold change [8] | log2 fold change [9] | log2 fold change [10] | log2 fold change [11] | log2 fold change [12] | log2 fold change [13] | log2 fold change [14] | log2 fold change [15] | log2 fold change [16] | log2 fold change [17] | log2 fold change [18] | log2 fold change [19] | log2 fold change [20]
MTHFD1 (UniProt P11586) | 0.052 | -0.026 | 0.003 | 0.042 | -0.046 | 0.06 | 0.046 | -0.013 | 0.048 | 0.038 | -0.074 | -0.002 | 0.035 | 0.067 | -0.011 | -0.159 | 0.051 | 0.024 | -0.057 | 0.004
NEDD4 isoform 4 (UniProt P46934) | -0.069 | -0.011 | -0.025 | 0.047 | -0.04 | 0.029 | 0.026 | 0.026 | 0.018 | 0.009 | -0.102 | -0.521 (active) | 0.008 | 0.008 | 0 | -0.031 | 0.015 | 0.065 | -0.01 | 0.049
NQO1 (UniProt P15559) | 0.075 | -0.023 | 0.032 | 0.025 | -0.049 | 0.027 | -0.007 | 0.039 | -0.01 | 0.036 | 0.011 | 0.057 | 0.276 (active) | 0.083 | 0.159 | -0.064 | -0.005 | 0.013 | 0.356 (active) | 0.046
NSUN2 (UniProt Q08J23) | -0.042 | 0.013 | -0.021 | -0.009 | 0.037 | 0.016 | 0.061 | 0.019 | -0.204 | 0.037 | -0.182 | -0.286 | 0.051 | -0.044 | 0.017 | -0.044 | 0.009 | 0.029 | 0.025 | -0.131
NELFA (UniProt Q9H3P2) | -0.02 | -0.124 | 0.011 | 0.092 | -0.104 | 0.06 | 0.097 | 0.024 | 0.079 | 0.212 | -0.4 | -0.868 (active) | 0.341 | 0.053 | -0.105 | -0.139 | 0.16 | 0.048 | -0.051 | 0.006
NOL11 (UniProt Q9H8H0) | -0.023 | 0.029 | 0.004 | 0.013 | -0.024 | -0.026 | 0.003 | -0.016 | 0.015 | -0.021 | 0.029 | -0.097 | -0.025 | -0.015 | -0.031 | -0.027 | -0.005 | -0.025 | -0.028 | 0.126
NSMCE2 (UniProt Q96MF7) | 0.019 | -0.052 | 0.006 | 0.056 | 0.064 | -0.007 | 0.021 | 0.018 | -0.076 | 0.078 | 0.072 | -0.032 | -0.003 | -0.089 | 0.025 | 0.079 | -0.007 | 0.119 | 0.059 | 0.397 (active)
NFATC2 (UniProt Q13469) | -0.046 | -0.079 | -0.031 | 0.018 | 0.12 | 0.038 | 0.041 | 0.086 | 0.192 | 0.107 | -0.098 | -0.281 | 0.19 | -0.001 | 0.045 | -0.197 | 0.065 | 0.191 | 0.039 | -0.102
MSH6 (UniProt P52701) | 0.076 | -0.078 | 0.112 | 0.108 | -0.049 | 0.119 | 0.194 | 0.03 | 0.35 | 0.171 | -0.306 | -0.683 (active) | 0.227 | 0.097 | -0.127 | -0.089 | 0.172 | 0.179 | -0.044 | -0.261
MON2 isoform 5 (UniProt Q7Z3U7) | -0.002 | -0.009 | -0.036 | 0.018 | 0 | 0.017 | 0.085 | 0.046 | 0.029 | 0.039 | -0.125 | -0.377 (active) | 0.06 | 0.023 | 0 | -0.028 | 0.031 | 0.062 | -0.064 | -0.158
MRPL46 (UniProt Q9H2W6) | 0.061 | -0.044 | -0.009 | -0.064 | 0.076 | -0.061 | -0.006 | 0.009 | -0.003 | -0.008 | 0.209 | 0.302 | 0.034 | 0.015 | 0.075 | -0.04 | 0.014 | -0.017 | 0.061 | 0.12
NMT1 (UniProt P30419) | -0.012 | -0.006 | -0.012 | 0.021 | -0.036 | -0.013 | 0 | 0.023 | -0.284 (active) | -0.015 | 0.028 | -0.21 | 0.036 | 0.014 | 0.016 | -0.028 | -0.022 | -0.073 | 0.007 | -0.097
PACRGL (UniProt Q8N7B6) | 0.01 | – | – | – | – | – | – | – | – | – | – | – | – | – | – | – | – | – | – | –
MUL1 (UniProt Q969V5) | -0.061 | -0.015 | 0.01 | -0.004 | -0.022 | -0.039 | 0.024 | 0.11 | 0.005 | 0.005 | 0.061 | 0 | 0.045 | 0.04 | -0.004 | 0.014 | -0.028 | 0.052 | -0.004 | -0.115
NMT2 (UniProt O60551) | 0.006 | 0.018 | 0.237 | 0.024 | -0.037 | -0.034 | 0.031 | 0.02 | -0.233 | 0 | 0.013 | -0.177 | 0.039 | 0.01 | -0.001 | -0.098 | -0.013 | -0.056 | 0.002 | -0.208
MYH10 isoform 3 (UniProt P35580) | 0.009 | -0.033 | 0.019 | 0.07 | -0.05 | 0.028 | 0.05 | 0 | -0.003 | 0.038 | -0.082 | -0.216 (active) | 0.026 | 0.094 | -0.025 | -0.036 | 0.024 | 0.022 | -0.064 | -0.077
NUDT16 (UniProt Q96DE0) | -0.031 | -0.005 | -0.008 | -0.03 | -0.003 | 0.163 | 0.019 | -0.041 | -0.006 | 0.028 | 0.038 | 0.033 | -0.059 | 0.009 | -0.019 | -0.073 | -0.011 | -0.048 | -0.069 | -0.035
